This is part of a sample that, as a whole, favours compounds with a hit. Of some 83,000 tested, about 20% had one in any assay.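 Cells were grown in 96-well plates and exposed to the test compound at a single concentration for 48 hours; results are reported as percent growth, with values below 10 considered active.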 Values without a mark were called inactive. Calls of active or inactive are those of the source.

Common to all, as to assay: NCI-60 one-dose screen, 48 h (100 = growth as untreated, 0 = no growth, -100 = all killed)
What all share (details): 10 µM unless noted

Test [1] relates to BT-549 breast.
In test [2] the test system is MDA-MB-435 melanoma.
The test system of test [3] is SW-620 colon.
The subject of test [4] is MCF7 breast.
Test [5] deals with HCT-116 colon.
Test [6] concerns HCC-2998 colon.
Test [7] deals with KM12 colon.

`CCOC(=O)c1c(Nc2ccccc2)nn2c(N)c(C#N)c(-c3ccccc3)nc12`: the growth in test [1] is 95%; in test [2], 75.3%; in test [3] it was 81.6%; in test [4], 60.1%; in test [5], 78.3%; in test [6], 97%. The growth in test [7] was 77.7%.
As to `C#Cc1nc(C2=C(C)C(=O)/C(=N/OC(C)=O)C2)cs1`, the growth in test [1] is 95%; in test [2], 94.8%; in test [3] it was 110%; in test [4] it was 68.4%; in test [5], 78.4%; in test [6] it was 117%. Further, the growth in test [7] is 46.8%.
For `CN(C)CCCNc1c2ccc(Cl)cc2nc2c1oc1ccccc12`, the growth is 53.4% in test [1]; -40.6% (active) in test [2]; -1.01% (active) in test [3]; -21.7% (active) in test [4]; -19.8% (active) in test [5]; -70.8% (active) in test [6]. Further, the growth in test [7] was 1.73% (active).
As for `COc1ccc(/C=N/Nc2ccnc3cc(Cl)ccc23)cc1Cl`, the growth in test [1] is -79.8% (active); in test [2] it was -84.1% (active); in test [3] it was -89% (active); in test [4] it was -12.2% (active); in test [5], -89.4% (active); in test [6], -39.9% (active). In addition, the growth in test [7] is -88.6% (active).
As for `Clc1ccc2c(OCCCN3CCOCC3)c3oc4ccccc4c3nc2c1`, the growth in test [1] is 80.1%; in test [2], 33.2%; in test [3], 19.2%; in test [4], 10.4%; in test [5], 17.7%; in test [6] it was 46%. Also, the growth in test [7] was 33.1%.
For the compound `CN(C)c1ccc(-c2c(NC(C)(C)C)nc3c(OCCc4ccccc4)cccn23)cc1`, the growth in test [1] is 42.3%; in test [2], 24%; in test [3], 12.4%; in test [4], 1.49% (active); in test [5], 8.37% (active); in test [6], 13%. For the same compound, in test [7], the growth is 6.85% (active).
On to `Cc1cc2nc3c4cc(Cl)ccc4n(CC(=S)NCCN(C)C)c3nc2cc1C`, for which the growth in test [1] is 75%; in test [2], -92.4% (active); in test [3], -91.4% (active); in test [4] it was -81.5% (active); in test [5], -94.2% (active); in test [6], -82.9% (active). In test [7], the growth is -60.2% (active).
With `CCOC(=O)c1c(NC(=O)c2cccc(C(F)(F)F)c2)sc2cc(O)ccc12`, the growth was 89.7% in test [1]; 104% in test [2]; 103% in test [3]; 46.6% in test [4]; 91.7% in test [5]; 95.5% in test [7].
For `CSc1ccc2c(c1)N(C(=O)/C(C#N)=C/c1c[nH]c3ccccc13)c1ccccc1S2`, the growth was 55.8% in test [1]; 11.7% in test [2]; 34.5% in test [3]; 23.1% in test [4]; 24.3% in test [5]; 24.5% in test [7].
Regarding `O=C(CSc1nccc(=O)[nH]1)Nc1ccc(-c2nc3ccccc3[nH]2)cc1`, the growth in test [1] is 103%; in test [2], 111%; in test [3], 116%; in test [4], 103%; in test [5], 106%; in test [6], 116%. Further, in test [7], the growth was 86.3%.
For `O=C(N/N=C/c1ccc[nH]1)c1[nH]c2ccc(Br)cc2c1-c1ccccc1`, the growth is -12.5% (active) in test [1]; 2.21% (active) in test [2]; 22.8% in test [3]; 3.98% (active) in test [4]; 0.0164% (active) in test [5]; 17.2% in test [6]. For the same compound, the growth in test [7] was 10.4%.
Regarding `COc1ccc(-n2c(SCC(=O)Nc3ccc(-c4nc5ccccc5[nH]4)cc3)nc3ccccc3c2=O)cc1`, the growth is -65% (active) in test [1]; -14.4% (active) in test [2]; 8.47% (active) in test [3]; -49.2% (active) in test [4]; -39.6% (active) in test [5]; 34.8% in test [6]. Also, the growth in test [7] was 18.7%.
Consider `Cn1ccnc1C(=O)/C=C/c1ccc(NC(=O)Nc2ccccc2)cc1`, for which the growth is -3.85% (active) in test [1]; -13.3% (active) in test [2]; 2.15% (active) in test [3]; 6.81% (active) in test [4]; 3.54% (active) in test [5]; -22% (active) in test [6]. The growth in test [7] is 1.03% (active).
With `Cc1nc(-c2cc3ccccc3oc2=O)ccc1C(=O)/C=C/c1ccc(N2CCOCC2)cc1`, the growth in test [1] is 76.9%; in test [2], -21.1% (active); in test [3] it was 83.5%; in test [4], 51.6%; in test [5] it was 89.1%; in test [6], 83.9%. Further, the growth in test [7] is 68.9%.
Turning to `O=C(c1ccc(Cl)cc1)C1[C@H](c2ccc(Cl)cc2)[C@@H](c2ccccc2)NC12C(=O)Nc1ccc(Br)cc12` (stereo partly specified), the growth is 61.4% in test [1]; 34.8% in test [2]; 36.3% in test [3]; 15.8% in test [4]; 13.2% in test [5]; 13.3% in test [6]. Also, in test [7], the growth was 15.3%.
As to `COc1ccc(CNS(=O)(=O)/N=C2\NC(=O)NC2=C(Cl)Cl)cc1`, the growth in test [1] is -8.05% (active); in test [2], -3.14% (active); in test [3], 27.2%; in test [4], 18.2%; in test [5], 6.95% (active); in test [7] it was 17.1%.
With `Cc1cc(C(=O)Nc2sc3c(c2C(N)=O)CCC(=O)C3)ccc1OCCN1CCCCC1`, the growth was 129% in test [1]; 103% in test [2]; 86.5% in test [3]; 95.3% in test [4]; 84.1% in test [5]; 88.7% in test [7].
As for `COc1ccc([C@@H]2c3[nH]c4ccccc4c3CC3C(=O)N(C4CCN(Cc5c(F)cccc5F)CC4)CC(=O)N32)c(OC)c1` (stereo partly specified), the growth in test [1] is 30.4% [5.26 µM]; in test [2], 60% [5.26 µM]; in test [3], 64.6% [5.26 µM]; in test [4], 42.4% [5.26 µM]; in test [5], -15.2% [5.26 µM] (active); in test [7] it was 58.1% [5.26 µM].

The values are drawn from PubChem BioAssay (NCI).
